Results from the supplement of paper PMC11732987, “Enantioselective OTUD7B fragment discovery through chemoproteomics screening and high-throughput optimisation” (Communications Chemistry, 2025).

Experiments:
Assay in all cases: log2 ratio of Biotin-Ahx-Ub-VS probe labelling (fragment/DMSO); higher = less target engagement (more negative = stronger competition), active = hit call of the paper (q ≤ 0.05, log2 ratio ≤ -1)
Settings in all cases: compound concentration: 200 uM; treatment time: 3 h
USP34 = USP34 (UniProt Q70CQ2)
Procedure, shortened: (§1)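 Global-median-normalised Spectronaut label-free quantities were compared by unpaired t-test, and values are average log2 ratios of fragment over vehicle. Only proteins with ≥2 unique peptides were used. HEK293T lysate (495 µg per sample) was treated in triplicate with fragment at 200 µM or vehicle for 3 h and then with Biotin-Ahx-Ub-VS at 0.5 µM final for 1 h. Labelled DUBs were then NeutrAvidin-enriched, digested with LysC and trypsin, and run by diaPASEF LC-MS/MS.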

USP36 = molecular target: T1, USP36 (UniProt Q9P275)
T1 sequence (whole entry): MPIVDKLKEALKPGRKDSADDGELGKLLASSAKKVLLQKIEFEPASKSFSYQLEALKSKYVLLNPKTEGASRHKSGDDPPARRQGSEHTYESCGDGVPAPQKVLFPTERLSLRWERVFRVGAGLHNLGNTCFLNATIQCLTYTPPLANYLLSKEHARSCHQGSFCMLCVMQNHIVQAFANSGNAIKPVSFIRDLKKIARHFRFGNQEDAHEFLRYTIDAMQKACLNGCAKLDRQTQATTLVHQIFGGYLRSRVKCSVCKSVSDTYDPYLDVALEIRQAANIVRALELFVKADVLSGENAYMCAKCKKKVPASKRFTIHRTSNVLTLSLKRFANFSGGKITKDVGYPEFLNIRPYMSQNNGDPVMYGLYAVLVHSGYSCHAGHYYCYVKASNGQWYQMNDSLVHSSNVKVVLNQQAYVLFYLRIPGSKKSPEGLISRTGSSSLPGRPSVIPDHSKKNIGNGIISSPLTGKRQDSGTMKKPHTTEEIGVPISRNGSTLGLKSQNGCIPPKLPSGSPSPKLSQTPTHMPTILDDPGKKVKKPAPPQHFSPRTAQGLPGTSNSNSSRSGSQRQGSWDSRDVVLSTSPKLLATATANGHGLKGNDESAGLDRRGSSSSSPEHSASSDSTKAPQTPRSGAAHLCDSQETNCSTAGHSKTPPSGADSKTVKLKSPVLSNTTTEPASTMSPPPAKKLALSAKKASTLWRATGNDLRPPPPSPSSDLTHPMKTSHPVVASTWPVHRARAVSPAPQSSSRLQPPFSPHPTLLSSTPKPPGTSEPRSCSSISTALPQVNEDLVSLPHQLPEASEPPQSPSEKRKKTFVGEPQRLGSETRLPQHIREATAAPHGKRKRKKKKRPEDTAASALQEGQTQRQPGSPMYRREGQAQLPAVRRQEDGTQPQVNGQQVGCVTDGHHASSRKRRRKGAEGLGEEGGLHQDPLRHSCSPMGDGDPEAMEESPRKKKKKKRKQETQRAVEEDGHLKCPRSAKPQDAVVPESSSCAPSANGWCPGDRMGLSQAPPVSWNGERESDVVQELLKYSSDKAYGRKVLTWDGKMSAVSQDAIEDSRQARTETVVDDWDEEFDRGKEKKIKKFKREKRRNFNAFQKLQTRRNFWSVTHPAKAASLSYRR
Procedure, shortened: as §1

USP38 = molecular target: T2, USP38 (UniProt Q8NB14)
T2 sequence (whole entry): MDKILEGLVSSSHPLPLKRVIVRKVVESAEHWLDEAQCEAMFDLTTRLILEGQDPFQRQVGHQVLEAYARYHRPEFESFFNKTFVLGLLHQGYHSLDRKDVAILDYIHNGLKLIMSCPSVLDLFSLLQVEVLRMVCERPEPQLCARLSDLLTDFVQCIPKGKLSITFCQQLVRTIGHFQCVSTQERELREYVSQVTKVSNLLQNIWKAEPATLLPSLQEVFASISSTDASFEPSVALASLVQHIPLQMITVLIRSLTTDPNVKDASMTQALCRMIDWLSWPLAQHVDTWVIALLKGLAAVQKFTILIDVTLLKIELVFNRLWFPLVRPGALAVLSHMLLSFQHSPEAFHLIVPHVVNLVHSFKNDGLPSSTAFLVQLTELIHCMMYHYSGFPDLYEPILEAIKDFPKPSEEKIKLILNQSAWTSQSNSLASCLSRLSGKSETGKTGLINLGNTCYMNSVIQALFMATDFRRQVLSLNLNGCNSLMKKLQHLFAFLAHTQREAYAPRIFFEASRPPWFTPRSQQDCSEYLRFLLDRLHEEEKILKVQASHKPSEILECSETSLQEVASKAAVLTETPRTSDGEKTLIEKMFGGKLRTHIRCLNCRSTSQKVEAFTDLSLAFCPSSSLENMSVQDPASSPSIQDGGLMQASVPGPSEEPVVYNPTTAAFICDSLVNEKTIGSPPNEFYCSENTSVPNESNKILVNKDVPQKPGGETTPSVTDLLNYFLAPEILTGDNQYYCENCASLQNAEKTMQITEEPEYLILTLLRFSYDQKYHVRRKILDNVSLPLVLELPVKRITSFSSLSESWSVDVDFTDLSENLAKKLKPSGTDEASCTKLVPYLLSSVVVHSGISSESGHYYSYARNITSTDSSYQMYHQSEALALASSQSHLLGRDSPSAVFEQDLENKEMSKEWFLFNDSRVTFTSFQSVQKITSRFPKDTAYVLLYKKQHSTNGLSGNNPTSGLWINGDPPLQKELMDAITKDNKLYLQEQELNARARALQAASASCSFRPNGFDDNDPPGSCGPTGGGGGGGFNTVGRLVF
Procedure, shortened: as §1

USP39 = molecular target: T3, USP39 (UniProt Q53GS9)
T3 sequence (whole entry): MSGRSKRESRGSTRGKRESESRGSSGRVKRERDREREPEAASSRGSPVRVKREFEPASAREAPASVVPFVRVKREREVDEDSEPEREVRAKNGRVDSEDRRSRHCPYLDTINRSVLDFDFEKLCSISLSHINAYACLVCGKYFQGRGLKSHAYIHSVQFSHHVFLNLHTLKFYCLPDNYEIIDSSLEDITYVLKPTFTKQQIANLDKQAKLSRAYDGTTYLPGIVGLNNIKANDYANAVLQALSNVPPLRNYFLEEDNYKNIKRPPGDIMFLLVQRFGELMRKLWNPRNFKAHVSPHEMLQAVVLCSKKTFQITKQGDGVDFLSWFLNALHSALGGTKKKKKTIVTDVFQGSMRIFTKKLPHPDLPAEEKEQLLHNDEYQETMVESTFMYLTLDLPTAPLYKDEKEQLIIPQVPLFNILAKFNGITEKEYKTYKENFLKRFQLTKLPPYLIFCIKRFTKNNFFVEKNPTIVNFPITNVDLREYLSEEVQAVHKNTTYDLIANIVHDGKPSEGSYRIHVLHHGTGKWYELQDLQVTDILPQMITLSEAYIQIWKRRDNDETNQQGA
Procedure, shortened: as §1

USP4 = molecular target: T4, USP4 (UniProt Q13107)
T4 sequence (whole entry): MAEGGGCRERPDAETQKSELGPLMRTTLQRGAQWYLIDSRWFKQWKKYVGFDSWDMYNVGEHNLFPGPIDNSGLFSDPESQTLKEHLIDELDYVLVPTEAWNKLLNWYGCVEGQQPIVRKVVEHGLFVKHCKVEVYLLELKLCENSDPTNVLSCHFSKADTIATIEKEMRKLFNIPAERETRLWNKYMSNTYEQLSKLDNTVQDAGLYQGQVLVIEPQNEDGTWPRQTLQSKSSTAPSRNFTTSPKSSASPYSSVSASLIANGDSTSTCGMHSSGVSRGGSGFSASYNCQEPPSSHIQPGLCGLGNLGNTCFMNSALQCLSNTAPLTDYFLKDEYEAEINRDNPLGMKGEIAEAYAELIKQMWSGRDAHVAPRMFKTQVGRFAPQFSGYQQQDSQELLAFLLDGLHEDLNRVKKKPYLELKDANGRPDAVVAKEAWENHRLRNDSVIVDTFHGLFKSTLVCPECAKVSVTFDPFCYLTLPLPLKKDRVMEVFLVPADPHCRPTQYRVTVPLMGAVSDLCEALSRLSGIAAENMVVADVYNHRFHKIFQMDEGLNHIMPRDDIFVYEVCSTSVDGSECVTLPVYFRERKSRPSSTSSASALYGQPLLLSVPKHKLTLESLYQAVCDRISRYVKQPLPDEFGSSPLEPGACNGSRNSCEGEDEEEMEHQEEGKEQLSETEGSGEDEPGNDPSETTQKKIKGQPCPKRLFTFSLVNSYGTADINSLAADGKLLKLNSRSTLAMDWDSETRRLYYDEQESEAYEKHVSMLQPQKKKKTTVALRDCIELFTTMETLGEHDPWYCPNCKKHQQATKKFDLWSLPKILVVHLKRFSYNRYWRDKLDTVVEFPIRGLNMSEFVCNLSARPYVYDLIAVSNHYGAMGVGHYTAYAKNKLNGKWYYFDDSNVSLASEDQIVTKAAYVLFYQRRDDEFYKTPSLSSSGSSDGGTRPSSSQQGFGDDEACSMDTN
Procedure, shortened: as §1

Measured: log2 ratio of Biotin-Ahx-Ub-VS probe labelling

Sequence of USP34 (Q70CQ2 whole entry, the tested form may be a part): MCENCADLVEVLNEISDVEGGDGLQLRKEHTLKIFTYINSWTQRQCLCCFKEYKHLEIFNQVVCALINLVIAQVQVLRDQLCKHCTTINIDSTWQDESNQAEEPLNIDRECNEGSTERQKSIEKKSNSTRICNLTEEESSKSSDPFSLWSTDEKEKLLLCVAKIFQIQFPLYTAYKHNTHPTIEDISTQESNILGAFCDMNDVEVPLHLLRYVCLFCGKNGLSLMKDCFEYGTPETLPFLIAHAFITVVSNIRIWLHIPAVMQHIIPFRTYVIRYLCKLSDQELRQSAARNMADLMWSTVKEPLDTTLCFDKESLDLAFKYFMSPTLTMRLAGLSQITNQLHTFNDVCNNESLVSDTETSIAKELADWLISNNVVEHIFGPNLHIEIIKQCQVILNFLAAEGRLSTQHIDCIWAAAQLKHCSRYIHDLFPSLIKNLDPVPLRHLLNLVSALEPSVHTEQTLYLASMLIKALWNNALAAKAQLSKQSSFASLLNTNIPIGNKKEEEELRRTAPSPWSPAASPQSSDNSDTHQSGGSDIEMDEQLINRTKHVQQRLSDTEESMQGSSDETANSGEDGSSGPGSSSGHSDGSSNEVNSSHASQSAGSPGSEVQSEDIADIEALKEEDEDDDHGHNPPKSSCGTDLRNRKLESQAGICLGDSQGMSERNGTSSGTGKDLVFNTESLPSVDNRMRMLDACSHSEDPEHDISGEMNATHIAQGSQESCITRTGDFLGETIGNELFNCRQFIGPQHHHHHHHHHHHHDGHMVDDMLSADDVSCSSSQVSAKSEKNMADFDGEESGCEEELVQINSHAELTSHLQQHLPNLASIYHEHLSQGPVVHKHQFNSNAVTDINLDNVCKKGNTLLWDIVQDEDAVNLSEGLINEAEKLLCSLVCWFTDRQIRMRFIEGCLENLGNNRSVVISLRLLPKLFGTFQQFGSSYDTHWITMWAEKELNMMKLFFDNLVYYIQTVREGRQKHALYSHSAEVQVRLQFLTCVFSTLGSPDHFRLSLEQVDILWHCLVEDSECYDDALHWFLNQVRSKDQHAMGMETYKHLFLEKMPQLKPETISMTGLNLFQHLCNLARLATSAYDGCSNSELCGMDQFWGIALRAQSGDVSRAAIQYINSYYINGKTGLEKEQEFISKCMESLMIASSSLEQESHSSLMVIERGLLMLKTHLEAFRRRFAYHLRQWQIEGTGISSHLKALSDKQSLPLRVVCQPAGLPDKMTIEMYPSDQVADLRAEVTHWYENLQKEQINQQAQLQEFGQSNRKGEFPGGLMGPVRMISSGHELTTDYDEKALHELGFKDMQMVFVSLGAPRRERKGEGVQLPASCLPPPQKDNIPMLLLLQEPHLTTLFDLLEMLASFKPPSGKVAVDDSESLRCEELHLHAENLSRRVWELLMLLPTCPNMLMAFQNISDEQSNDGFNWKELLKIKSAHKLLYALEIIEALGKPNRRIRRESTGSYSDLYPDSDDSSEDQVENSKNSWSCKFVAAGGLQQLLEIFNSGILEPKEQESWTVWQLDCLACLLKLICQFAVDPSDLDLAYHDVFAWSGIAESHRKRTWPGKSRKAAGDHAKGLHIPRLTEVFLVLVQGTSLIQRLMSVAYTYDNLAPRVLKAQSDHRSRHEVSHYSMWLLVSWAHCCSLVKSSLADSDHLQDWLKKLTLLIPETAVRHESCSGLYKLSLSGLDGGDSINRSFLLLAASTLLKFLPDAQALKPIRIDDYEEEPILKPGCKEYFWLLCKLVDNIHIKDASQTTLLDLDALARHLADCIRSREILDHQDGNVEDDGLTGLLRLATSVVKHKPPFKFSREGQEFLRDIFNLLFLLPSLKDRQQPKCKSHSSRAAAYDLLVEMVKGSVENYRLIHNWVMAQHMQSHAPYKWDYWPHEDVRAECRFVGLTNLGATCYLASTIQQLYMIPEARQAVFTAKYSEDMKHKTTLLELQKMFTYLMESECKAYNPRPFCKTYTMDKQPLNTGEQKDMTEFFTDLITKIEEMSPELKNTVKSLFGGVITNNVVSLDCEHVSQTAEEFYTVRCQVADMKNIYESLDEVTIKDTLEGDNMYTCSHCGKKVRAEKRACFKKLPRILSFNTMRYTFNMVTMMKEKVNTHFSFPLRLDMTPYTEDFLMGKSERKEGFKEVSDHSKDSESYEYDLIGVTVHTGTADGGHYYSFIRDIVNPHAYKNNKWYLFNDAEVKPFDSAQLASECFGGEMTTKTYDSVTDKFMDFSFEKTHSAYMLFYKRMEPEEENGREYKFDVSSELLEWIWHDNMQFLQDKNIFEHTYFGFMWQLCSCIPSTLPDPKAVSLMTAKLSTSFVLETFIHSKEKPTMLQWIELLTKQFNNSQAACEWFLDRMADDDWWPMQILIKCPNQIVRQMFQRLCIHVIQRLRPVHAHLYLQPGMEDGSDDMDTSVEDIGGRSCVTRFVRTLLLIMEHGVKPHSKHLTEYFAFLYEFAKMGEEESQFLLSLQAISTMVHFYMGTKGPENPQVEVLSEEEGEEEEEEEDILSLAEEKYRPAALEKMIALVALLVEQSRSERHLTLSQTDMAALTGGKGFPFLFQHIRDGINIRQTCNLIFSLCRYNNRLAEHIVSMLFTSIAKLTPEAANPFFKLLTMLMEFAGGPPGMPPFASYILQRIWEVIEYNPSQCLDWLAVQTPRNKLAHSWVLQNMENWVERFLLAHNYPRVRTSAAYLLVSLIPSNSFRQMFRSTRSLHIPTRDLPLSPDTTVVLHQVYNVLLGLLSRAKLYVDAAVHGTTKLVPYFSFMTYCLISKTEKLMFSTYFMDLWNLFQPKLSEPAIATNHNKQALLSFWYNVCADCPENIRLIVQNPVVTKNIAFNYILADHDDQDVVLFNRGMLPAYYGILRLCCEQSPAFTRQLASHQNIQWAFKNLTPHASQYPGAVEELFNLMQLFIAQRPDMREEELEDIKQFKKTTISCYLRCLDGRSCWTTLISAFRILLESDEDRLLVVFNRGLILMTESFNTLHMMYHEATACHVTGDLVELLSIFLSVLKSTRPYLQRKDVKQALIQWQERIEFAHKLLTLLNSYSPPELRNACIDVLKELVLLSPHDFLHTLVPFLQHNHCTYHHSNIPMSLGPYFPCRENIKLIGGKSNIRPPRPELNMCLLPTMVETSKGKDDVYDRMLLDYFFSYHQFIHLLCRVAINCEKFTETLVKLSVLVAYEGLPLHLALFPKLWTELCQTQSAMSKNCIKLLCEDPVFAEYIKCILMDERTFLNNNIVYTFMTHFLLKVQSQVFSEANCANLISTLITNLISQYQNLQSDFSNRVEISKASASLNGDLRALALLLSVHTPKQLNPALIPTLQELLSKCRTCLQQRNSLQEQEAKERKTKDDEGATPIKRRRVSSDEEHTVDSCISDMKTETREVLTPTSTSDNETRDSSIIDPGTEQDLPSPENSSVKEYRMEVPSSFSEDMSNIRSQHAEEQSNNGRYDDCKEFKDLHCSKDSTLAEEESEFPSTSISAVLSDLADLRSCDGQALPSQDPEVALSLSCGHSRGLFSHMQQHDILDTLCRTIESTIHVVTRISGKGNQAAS

NS(=O)(=O)c1ccc(Cl)c(NC(=O)CCl)c1
inactive: USP34 -0.381 | USP36 -0.132 | USP38 0.0479 | USP39 0.175 | USP4 -0.198
